Assay results published in PubChem BioAssay AID1347081 (National Center for Advancing Translational Sciences (NCATS), 2019).
Results filed as inconclusive are left out. The source made the active and inactive calls. Calls come from the whole dose curve.

assay: qHTS for Inhibitors of the Functional Ribonucleoprotein Complex (vRNP) of Lassa (LASV) Arenavirus: Viability assay - alamar blue signal for LASV Confirmatory Screen; conditions: LASV vRNP counter-screen cells; series mostly up to 53.9 µM

Row | Structure (SMILES) | Potency | activity change, negative = decreased viability
1 | CC[C@@]1([C@@H]2O[C@@H]([C@H]3O[C@@](O)(CO)[C@H](C)C[C@H]3C)C[C@H]2C)CC[C@H]([C@]2(C)CC[C@]3(C[C@H](O)[C@@H](C)[C@@H]([C@@H](C)[C@@H](OC)[C@H](C)C(=O)O)O3)O2)O1 | 4.21 µM (active) | 
2 | CC12C(=O)OC(=O)C1(C)C1CCC2O1 (centres undefined) | 3.85 µM (active) | 
3 | CCn1c(-c2nonc2N)nc2cnc(Oc3cccc(NC(=O)c4ccc(OCCN5CCOCC5)cc4)c3)cc21 | 8.63 µM (active) | 
4 | CCC(C)c1nccnc1OC (centres undefined) | inactive | 
5 | CN(C)c1ccc(O)c2c1C[C@H]1C[C@H]3[C@H](N(C)C)C(=O)C(C(N)=O)=C(O)[C@@]3(O)C(=O)C1=C2O | inactive | 
6 | CCCCC[C@H](O)/C=C/C=C/C/C=C\CCCC(=O)O |  | 20.4% [at 0.666 µM] (inactive)
7 | CO/C=C(/C(=O)OC)c1ccccc1Oc1cc(Oc2ccccc2C#N)ncn1 | 31.4 µM (active) | 
8 | CCCCCC[C@H]1C(=O)O[C@H](C)[C@H](NC(=O)c2cccc(NC=O)c2O)C(=O)O[C@@H](C)[C@@H]1OC(=O)CC(C)C | 0.0544 µM (active) | 
9 | C=C(C)[C@H]1Cc2c(ccc3c2O[C@@H]2COc4cc(OC)c(OC)cc4[C@@H]2C3=O)O1 | 0.193 µM (active) | 
10 | COC(=O)c1nc(Cl)c(Cl)nc1N | 1.93 µM (active) | 
11 | CC[C@@H](C(=O)O)[C@@H]1O[C@@H]([C@@H](C)[C@H](O)[C@H](C)C(=O)[C@H](CC)[C@H]2O[C@]3(C=C[C@@H](O)[C@]4(CC[C@@](C)([C@H]5CC[C@](O)(CC)[C@H](C)O5)O4)O3)[C@H](C)C[C@@H]2C)[C@@H](C)C[C@@H]1C | 1.57 µM (active) | 
12 | COc1cc2c(cc1OC)CC(=O)N(CCCN(C)C[C@H]1Cc3cc(OC)c(OC)cc31)CC2 | inactive | 
13 | CC1=C(C)C(=O)C(CCCCC#CCCCC#CCO)=C(C)C1=O | 24.3 µM (active) | 
14 | Cc1ncc([N+](=O)[O-])n1CC(C)O (centres undefined) | inactive | 
15 | O=C(Nc1ccc([N+](=O)[O-])cc1Cl)c1cc(Cl)ccc1O | 2.17 µM (active) | 
16 | CC(=O)OCC(=O)[C@@]12N=C(C)O[C@H]1C[C@H]1[C@@H]3CCC4=CC(=O)C=C[C@]4(C)[C@@H]3[C@@H](O)C[C@@]12C | inactive | 
17 | CCC(c1ccc(O)cc1)C(CC)c1ccc(O)cc1 (centres undefined) | inactive | 
18 | CN1C(C(=O)Nc2ccccn2)=C(O)c2ccccc2S1(=O)=O | inactive | 
19 | Oc1cc(Cl)ccc1Oc1ccc(Cl)cc1Cl | 39.5 µM (active) | 
20 | O=C1Cc2cc(CCN3CCN(c4nsc5ccccc45)CC3)c(Cl)cc2N1 | inactive | 
21 | CNCCCC1c2ccccc2C=Cc2ccccc21 | 24.3 µM (active) | 
22 | CCc1cncnc1N1CCN(Cc2nc3ccc(C(F)(F)F)cc3[nH]2)CC1 | 12.5 µM (active) | 
23 | CCCCCN=C(N)N/N=C/c1c[nH]c2ccc(OC)cc12 | 8.63 µM (active) | 
24 | COc1ccc(Cc2nccc3cc(OC)c(OC)cc23)cc1OC | 13.7 µM (active) | 
